Results: ChEMBL document CHEMBL1961873, “Compounds: GSK PKIS; Assays: Nanosyn kinase panel” (2012)

Key:
[1] = biological target: T1, Ephrin type-B receptor 2 (Homo sapiens) (UniProt P29323); details: at 1 µM
T1 sequence (whole entry): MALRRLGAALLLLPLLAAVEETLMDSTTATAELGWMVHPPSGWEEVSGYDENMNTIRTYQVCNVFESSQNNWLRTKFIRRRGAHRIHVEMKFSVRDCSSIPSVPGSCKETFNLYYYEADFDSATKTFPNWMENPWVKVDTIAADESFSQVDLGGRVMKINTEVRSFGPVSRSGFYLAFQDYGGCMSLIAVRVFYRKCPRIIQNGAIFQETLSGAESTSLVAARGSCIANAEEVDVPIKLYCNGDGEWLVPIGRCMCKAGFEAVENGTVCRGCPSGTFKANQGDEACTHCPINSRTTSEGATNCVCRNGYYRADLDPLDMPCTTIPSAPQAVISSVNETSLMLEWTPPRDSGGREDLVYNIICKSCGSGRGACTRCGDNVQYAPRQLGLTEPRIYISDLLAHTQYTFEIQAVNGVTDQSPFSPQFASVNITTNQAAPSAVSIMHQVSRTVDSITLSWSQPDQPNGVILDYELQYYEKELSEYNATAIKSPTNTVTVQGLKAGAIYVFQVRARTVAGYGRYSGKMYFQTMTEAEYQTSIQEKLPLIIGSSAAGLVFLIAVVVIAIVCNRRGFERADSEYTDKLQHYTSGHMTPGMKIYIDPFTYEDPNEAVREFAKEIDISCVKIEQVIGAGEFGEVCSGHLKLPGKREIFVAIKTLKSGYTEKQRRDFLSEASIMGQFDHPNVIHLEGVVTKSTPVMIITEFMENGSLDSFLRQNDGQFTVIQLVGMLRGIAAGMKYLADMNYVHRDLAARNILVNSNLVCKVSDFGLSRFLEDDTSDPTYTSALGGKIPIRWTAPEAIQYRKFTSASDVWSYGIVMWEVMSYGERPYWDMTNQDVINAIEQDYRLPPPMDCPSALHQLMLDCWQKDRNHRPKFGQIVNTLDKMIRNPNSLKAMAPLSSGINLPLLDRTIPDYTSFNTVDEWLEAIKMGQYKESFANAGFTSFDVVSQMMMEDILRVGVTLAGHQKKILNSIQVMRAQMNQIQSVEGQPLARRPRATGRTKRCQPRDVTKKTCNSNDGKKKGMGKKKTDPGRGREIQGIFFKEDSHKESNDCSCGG

[2] = biological target: T2, Ephrin type-B receptor 3 (Homo sapiens) (UniProt P54753); details: at 0.1 µM
T2 sequence (whole entry): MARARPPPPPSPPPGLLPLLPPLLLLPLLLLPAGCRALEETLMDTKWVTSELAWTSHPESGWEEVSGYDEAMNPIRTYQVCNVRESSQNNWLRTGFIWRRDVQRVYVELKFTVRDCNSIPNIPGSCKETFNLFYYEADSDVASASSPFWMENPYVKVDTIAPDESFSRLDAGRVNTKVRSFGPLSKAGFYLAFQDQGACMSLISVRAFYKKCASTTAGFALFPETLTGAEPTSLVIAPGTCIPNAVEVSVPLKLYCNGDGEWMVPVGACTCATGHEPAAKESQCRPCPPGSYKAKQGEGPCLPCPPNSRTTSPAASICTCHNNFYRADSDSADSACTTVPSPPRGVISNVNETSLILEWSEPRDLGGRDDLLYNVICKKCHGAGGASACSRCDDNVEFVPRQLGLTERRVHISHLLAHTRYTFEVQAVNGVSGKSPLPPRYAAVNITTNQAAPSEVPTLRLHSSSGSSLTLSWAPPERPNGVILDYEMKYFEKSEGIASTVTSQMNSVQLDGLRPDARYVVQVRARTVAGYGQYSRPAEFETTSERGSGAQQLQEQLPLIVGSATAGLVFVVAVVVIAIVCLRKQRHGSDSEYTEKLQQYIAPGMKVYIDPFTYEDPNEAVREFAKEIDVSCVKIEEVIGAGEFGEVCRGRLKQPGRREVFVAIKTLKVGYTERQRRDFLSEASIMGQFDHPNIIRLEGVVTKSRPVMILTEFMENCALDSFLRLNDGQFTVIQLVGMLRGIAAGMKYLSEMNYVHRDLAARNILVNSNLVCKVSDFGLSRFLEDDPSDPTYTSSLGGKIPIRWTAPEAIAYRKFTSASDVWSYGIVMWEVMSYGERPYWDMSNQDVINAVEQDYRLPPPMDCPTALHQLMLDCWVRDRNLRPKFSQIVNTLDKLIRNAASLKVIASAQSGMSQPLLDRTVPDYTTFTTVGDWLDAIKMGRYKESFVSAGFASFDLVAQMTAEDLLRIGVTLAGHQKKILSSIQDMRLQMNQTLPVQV

[3] = biological target: T2, Ephrin type-B receptor 3 (Homo sapiens); details: at 1 µM
[4] = biological target: T3, Ephrin type-B receptor 4 (Homo sapiens) (UniProt P54760); details: at 0.1 µM
T3 sequence (whole entry): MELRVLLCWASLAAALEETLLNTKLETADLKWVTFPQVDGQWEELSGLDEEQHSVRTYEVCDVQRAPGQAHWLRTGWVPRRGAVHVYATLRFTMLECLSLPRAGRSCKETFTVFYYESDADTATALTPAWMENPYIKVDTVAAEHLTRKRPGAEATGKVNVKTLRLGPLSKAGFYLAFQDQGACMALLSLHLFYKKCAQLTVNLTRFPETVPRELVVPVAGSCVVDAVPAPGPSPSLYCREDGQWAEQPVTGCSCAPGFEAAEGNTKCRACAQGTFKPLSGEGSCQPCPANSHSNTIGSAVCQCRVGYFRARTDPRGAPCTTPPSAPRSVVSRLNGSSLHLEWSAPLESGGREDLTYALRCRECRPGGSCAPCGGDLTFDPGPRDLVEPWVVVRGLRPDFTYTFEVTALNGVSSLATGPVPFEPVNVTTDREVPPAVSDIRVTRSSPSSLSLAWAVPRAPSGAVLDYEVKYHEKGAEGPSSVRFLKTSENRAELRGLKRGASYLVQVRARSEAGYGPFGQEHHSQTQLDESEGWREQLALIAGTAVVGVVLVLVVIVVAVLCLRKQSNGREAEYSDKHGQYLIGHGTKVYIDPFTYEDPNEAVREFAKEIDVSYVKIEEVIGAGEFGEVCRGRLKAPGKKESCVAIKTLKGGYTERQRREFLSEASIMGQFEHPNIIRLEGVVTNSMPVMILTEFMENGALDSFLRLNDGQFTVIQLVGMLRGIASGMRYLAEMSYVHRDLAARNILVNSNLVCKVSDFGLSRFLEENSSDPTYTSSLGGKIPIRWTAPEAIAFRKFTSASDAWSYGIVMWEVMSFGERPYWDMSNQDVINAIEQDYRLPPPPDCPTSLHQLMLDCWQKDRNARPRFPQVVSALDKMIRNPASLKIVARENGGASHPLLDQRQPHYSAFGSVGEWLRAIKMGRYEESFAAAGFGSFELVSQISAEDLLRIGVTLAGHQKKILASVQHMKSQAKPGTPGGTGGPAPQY

[5] = biological target: T3, Ephrin type-B receptor 4 (Homo sapiens); details: at 1 µM
[6] = biological target: Receptor tyrosine-protein kinase erbB-2 (Homo sapiens) (UniProt P04626); details: at 0.1 µM
[7] = biological target: Receptor tyrosine-protein kinase erbB-2 (Homo sapiens) (UniProt P04626); details: at 1 µM
[8] = biological target: Receptor tyrosine-protein kinase erbB-4 (Homo sapiens) (UniProt Q15303); details: at 0.1 µM
[9] = biological target: Receptor tyrosine-protein kinase erbB-4 (Homo sapiens) (UniProt Q15303); details: at 1 µM
[10] = biological target: Tyrosine-protein kinase Fer (Homo sapiens) (UniProt P16591); details: at 0.1 µM
[11] = biological target: Tyrosine-protein kinase Fer (Homo sapiens) (UniProt P16591); details: at 1 µM
[12] = biological target: Tyrosine-protein kinase Fes/Fps (Homo sapiens) (UniProt P07332); details: at 0.1 µM
[13] = biological target: Tyrosine-protein kinase Fes/Fps (Homo sapiens) (UniProt P07332); details: at 1 µM
[14] = biological target: Fibroblast growth factor receptor 1 (Homo sapiens) (UniProt P11362); details: at 0.1 µM
[15] = biological target: Fibroblast growth factor receptor 1 (Homo sapiens) (UniProt P11362); details: at 1 µM
[16] = biological target: Fibroblast growth factor receptor 2 (Homo sapiens) (UniProt P21802); details: at 0.1 µM
[17] = biological target: Fibroblast growth factor receptor 2 (Homo sapiens) (UniProt P21802); details: at 1 µM
[18] = biological target: Fibroblast growth factor receptor 3 (Homo sapiens) (UniProt P22607); details: at 0.1 µM
[19] = biological target: Fibroblast growth factor receptor 3 (Homo sapiens) (UniProt P22607); details: at 1 µM
[20] = biological target: Fibroblast growth factor receptor 4 (Homo sapiens) (UniProt P22455); details: at 0.1 µM;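 also: values are mean percent inhibition of FGFR4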

Fibroblast growth factor receptor 3 (Homo sapiens), sequence (P22607 23-806 limits assumed): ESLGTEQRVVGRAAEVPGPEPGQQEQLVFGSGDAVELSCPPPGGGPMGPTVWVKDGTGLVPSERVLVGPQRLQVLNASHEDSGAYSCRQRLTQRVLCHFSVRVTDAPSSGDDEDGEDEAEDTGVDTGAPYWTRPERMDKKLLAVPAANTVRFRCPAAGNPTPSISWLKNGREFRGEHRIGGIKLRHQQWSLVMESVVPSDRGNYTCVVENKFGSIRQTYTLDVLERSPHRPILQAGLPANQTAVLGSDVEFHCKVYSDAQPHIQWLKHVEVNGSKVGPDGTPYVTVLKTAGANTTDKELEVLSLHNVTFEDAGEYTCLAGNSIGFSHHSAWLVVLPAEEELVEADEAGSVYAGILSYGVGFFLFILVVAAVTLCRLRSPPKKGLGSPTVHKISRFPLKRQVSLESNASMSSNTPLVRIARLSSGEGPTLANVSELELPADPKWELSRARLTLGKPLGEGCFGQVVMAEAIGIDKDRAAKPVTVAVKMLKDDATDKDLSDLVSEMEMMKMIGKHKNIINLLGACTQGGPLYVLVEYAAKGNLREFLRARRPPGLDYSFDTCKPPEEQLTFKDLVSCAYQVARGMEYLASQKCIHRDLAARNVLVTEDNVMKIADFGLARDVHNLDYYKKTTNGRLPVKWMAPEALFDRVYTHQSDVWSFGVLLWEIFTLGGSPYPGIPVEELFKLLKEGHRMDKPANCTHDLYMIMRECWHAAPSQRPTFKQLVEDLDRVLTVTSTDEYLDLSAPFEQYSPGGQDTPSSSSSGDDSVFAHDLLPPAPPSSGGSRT
Tyrosine-protein kinase Fer (Homo sapiens), sequence (P16591 whole entry, looked up): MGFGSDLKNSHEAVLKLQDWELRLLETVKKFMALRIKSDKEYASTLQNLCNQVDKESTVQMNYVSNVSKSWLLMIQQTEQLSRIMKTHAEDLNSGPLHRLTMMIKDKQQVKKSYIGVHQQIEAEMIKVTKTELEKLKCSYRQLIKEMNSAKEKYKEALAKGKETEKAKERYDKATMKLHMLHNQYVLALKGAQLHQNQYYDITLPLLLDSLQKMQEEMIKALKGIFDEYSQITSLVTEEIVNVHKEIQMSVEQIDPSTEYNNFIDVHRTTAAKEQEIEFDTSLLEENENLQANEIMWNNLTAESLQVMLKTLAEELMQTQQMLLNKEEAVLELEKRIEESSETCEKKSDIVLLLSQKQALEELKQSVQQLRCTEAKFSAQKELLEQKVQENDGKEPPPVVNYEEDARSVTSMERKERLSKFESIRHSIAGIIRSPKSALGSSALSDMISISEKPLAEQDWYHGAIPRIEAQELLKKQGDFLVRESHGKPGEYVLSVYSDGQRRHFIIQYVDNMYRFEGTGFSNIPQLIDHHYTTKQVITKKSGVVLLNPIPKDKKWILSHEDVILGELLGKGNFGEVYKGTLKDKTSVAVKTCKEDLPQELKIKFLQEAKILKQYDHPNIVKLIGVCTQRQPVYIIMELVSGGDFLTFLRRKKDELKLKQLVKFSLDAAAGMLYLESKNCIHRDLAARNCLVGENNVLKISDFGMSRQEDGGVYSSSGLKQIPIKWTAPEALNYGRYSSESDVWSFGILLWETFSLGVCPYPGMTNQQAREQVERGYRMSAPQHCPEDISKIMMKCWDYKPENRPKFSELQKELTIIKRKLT
Receptor tyrosine-protein kinase erbB-2 (Homo sapiens), sequence (P04626 whole entry): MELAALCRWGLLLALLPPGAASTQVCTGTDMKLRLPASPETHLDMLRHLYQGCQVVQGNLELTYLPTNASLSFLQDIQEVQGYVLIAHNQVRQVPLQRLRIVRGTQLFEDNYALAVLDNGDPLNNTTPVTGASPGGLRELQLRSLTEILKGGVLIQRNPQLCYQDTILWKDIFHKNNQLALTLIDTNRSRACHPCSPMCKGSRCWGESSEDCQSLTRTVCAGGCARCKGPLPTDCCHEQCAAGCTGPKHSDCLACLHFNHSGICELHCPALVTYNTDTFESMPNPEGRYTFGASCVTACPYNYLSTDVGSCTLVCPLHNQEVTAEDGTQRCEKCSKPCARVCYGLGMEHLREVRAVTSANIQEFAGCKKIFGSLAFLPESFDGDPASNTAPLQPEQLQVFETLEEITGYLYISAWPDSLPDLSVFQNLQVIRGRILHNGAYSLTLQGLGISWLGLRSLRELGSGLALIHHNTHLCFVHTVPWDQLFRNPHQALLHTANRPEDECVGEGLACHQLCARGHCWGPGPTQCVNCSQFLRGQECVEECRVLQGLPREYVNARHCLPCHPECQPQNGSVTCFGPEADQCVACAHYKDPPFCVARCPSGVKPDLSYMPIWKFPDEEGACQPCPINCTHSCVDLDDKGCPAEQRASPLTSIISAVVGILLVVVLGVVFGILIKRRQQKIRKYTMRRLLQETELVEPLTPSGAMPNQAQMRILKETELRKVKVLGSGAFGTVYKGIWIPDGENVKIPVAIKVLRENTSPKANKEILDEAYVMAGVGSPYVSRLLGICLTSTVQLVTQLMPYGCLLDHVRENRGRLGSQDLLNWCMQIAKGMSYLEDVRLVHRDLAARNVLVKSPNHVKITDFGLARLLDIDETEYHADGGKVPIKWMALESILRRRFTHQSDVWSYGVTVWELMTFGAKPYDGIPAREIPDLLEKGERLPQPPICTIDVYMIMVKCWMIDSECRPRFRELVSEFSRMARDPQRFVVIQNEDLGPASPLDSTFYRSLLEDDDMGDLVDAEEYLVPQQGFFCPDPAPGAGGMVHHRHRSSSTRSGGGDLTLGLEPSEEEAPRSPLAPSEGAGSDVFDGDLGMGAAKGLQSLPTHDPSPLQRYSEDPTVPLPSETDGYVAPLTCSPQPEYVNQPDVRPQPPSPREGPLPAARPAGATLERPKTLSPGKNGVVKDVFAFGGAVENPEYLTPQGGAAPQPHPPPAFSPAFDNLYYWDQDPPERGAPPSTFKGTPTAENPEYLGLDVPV
Fibroblast growth factor receptor 2 (Homo sapiens), sequence (P21802 22-821 limits assumed): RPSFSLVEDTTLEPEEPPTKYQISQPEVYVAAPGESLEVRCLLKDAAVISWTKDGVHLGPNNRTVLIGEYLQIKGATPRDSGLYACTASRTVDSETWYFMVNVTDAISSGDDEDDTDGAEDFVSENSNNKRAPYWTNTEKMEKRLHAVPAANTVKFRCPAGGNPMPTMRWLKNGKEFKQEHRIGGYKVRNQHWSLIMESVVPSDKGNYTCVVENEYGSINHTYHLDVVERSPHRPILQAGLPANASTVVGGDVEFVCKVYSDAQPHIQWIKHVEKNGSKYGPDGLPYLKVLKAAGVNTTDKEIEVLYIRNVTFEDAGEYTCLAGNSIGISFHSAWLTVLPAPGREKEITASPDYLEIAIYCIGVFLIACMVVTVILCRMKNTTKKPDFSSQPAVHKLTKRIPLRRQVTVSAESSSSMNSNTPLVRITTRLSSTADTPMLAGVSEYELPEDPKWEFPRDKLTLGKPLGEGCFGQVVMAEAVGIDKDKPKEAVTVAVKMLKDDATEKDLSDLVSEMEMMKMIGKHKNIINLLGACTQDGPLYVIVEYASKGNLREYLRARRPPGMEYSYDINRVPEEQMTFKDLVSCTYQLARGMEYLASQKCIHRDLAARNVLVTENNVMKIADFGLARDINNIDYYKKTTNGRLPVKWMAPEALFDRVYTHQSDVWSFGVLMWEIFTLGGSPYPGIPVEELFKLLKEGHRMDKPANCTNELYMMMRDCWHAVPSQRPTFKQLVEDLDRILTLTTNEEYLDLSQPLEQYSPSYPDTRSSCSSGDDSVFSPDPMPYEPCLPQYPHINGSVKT
Tyrosine-protein kinase Fes/Fps (Homo sapiens), sequence (P07332 whole entry): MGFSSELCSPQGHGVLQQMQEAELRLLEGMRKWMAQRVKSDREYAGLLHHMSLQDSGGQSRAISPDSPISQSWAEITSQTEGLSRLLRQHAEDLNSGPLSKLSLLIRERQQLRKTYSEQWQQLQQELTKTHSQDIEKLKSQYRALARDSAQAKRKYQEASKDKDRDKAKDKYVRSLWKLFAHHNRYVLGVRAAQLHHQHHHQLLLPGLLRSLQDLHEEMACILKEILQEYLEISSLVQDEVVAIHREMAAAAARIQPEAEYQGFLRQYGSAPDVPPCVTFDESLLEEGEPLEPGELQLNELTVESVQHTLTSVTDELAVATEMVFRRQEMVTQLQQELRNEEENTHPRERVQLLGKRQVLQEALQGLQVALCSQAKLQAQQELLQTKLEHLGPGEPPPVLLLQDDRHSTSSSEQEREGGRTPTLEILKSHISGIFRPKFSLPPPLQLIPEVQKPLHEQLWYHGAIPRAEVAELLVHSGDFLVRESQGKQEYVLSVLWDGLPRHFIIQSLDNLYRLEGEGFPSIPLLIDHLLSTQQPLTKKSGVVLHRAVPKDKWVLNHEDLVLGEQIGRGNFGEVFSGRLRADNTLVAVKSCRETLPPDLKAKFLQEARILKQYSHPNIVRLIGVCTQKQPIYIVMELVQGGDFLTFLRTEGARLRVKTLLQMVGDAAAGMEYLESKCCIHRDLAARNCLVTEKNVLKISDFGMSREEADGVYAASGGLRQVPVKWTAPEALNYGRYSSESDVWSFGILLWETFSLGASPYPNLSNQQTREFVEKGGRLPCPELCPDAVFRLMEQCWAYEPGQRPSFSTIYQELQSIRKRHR

| Compound | inhibition [1] | inhibition [2] | inhibition [3] | inhibition [4] | inhibition [5] | inhibition [6] | inhibition [7] | inhibition [8] | inhibition [9] | inhibition [10] | inhibition [11] | inhibition [12] | inhibition [13] | inhibition [14] | inhibition [15] | inhibition [16] | inhibition [17] | inhibition [18] | inhibition [19] | inhibition [20] |
| --- | --- | --- | --- | --- | --- | --- | --- | --- | --- | --- | --- | --- | --- | --- | --- | --- | --- | --- | --- | --- |
| NS(=O)(=O)c1ccc(-c2cc3ccncc3cc2OCc2ccccc2)cc1 | 12.6% | 5.73% | 3.29% | 2.88% | 2.91% | 2.03% | 3.62% | 7.38% | 8.97% | 5.47% | 8.24% | 2.42% | 4.62% | 4.72% | 3.35% | 2.27% | 3.78% | 2.04% | 2.76% | -2.59% |
| CCn1c(-c2nonc2N)nc2c(C#CC(C)(C)O)nc(OCCNC)cc21 | 8.26% | -3.04% | 4% | 2.31% | 2.13% | 0.68% | 3.83% | 4.11% | 7.02% | -0.15% | 1.17% | 4.11% | 4.46% | 6.92% | 5.9% | 5.4% | 6.92% | 7.79% | 3.95% | 4.43% |
| COc1cc2ncnc(Nc3ccc(C)c(O)c3)c2cc1OC | 41.4% | 6.58% | 2.9% | 8.74% | 36.9% | 7.8% | 26.3% | 31.7% | 68.7% | 4.24% | 7.9% | 2.91% | 3.54% | 4.9% | 17.2% | 5.64% | 15.8% | 6.03% | 10.2% | -0.45% |
| C[C@@H](Oc1cc(-n2cnc3ccc(OCC4CCN(C)CC4)cc32)sc1C(N)=O)c1ccccc1C(F)(F)F | -1.46% | -3.13% | -1.08% | -1.38% | 0.52% | -0.64% | 0.08% | -5.11% | -0.34% | -2.09% | 4.43% | -1.88% | -1.98% | -9.02% | 13% | -3.05% | 7.56% | -0.95% | 0.66% | 0.86% |
| NC(=O)c1sc(-n2cnc3ccccc32)cc1OCc1ccccc1Br | 10.9% | 4.52% | 6.83% | 1.58% | 3.37% | 0.61% | 3.64% | 3.34% | 9.23% | -0.27% | 3.22% | 2.73% | 4.01% | 6.09% | 6.22% | 5.8% | 4.79% | 5.69% | 4.87% | 1.18% |
| CN(C)c1cc2c(Nc3ccc4c(cnn4Cc4ccccc4)c3)ncnc2cn1 | 0.46% | 4.69% | 1.55% | 0.91% | 2.11% | 53.4% | 86.6% | 91.1% | 94.6% | 1.79% | 7.22% | 2.58% | 3.25% | 2.28% | 4.22% | 2.03% | 2.51% | 4.39% | 4.14% | 0.85% |
| CCS(=O)(=O)c1ccc(OC)c(Nc2nccc(N(C)c3ccc4c(C)n[nH]c4c3)n2)c1 | 43.6% | 2.23% | 6.04% | 17.4% | 65.8% | 7.28% | 13.4% | 18.5% | 60.5% | 2.69% | 34.3% | 3.93% | 6.48% | 8.89% | 37.3% | 18.8% | 56.1% | 17.4% | 54.7% | -0.42% |
| COc1cccc(-n2nc(C)c3c(N/N=C(\C)c4ccncc4)ncnc32)c1 | 3.31% | 1.98% | 0.96% | 0.44% | 1.01% | 0.07% | 2.47% | 0.79% | -0.06% | 1.02% | 1.89% | 0.8% | 0.14% | 1.88% | -1.01% | 3.14% | -0.1% | 1.89% | 2% | 1.2% |
